# High-throughput results as filed in PubChem BioAssay.
# Shown are actives, neighbours in structure and some others; about 7.3% of the full set was active somewhere.
# HCV inhibitor = inhibitors of hepatitis C virus infection; AID 651820; 3.4% of 340,000 active; Huh7.5.1 HCVcc-Cre infection, luciferase reporter, 44 h; Potency, µM (highest dose often 41.8 µM), without a hit: at the top dose activity change, negative = inhibition, actives largely listed as inhibitors; note: potency is the fitted concentration of half-maximal effect
#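 Seed cells (1,000/well) for 4 h; treat with compound and infect with HCVcc-Cre, moi about 0.5. Incubate 44 h, then detect luciferase activity.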
# FMDV inh = blocks foot and mouth disease virus | FMDV antiviral cell-based qHTS | Potency, µM (series often up to 57.9 µM), for inactives: at the top dose activity change, negative = inhibition, hits mostly inhibitors | 1.2% of 410,000 active | AID 1159524; calls by dose curve; tested in HEK293T cells; note: read-out not given here; potency is the fitted concentration of half-maximal effect; nearly all actives have a fitted effect of over 45% in size
# AmpC inh no detg = inhibitors of E. coli AmpC beta-lactamase without detergent; AmpC nitrocefin hydrolysis, absorbance 480 nm, 0.0001% Triton; AID 485341; Potency, µM (series often up to 57.1 µM), inactives show at the top dose activity change, negative = inhibition, most hits filed as inhibitors; 0.52% of 330,000 active;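 note: potency is the fitted concentration of half-maximal effect; plate controls were no compound for no effect and no enzyme for full effect; nearly all actives have a fitted effect of over 20% in size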
# Target sequence (P00811 whole entry, looked up): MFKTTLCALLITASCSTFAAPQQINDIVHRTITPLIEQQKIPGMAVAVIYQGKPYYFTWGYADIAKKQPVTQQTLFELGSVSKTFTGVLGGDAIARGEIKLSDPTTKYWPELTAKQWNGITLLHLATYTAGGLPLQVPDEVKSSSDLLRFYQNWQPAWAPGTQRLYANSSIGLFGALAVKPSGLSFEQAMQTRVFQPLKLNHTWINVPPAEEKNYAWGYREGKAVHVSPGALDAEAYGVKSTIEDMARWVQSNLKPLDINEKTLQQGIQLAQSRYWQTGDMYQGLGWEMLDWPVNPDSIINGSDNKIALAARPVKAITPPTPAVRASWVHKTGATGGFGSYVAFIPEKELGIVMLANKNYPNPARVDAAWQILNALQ
#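 20 mM phosphate pH 7.0 + 0.01% (detergent screen) or 0.0001% Triton X-100; 5.3 nM AmpC reagent; cpd preinc 15 min RT; nitrocefin (800 uM stock) to start; A480 q20 s × 4 min; Activity was normalised to no-enzyme and no-compound control wells.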
# HCMV antiviral = human cytomegalovirus inhibition; 4.5% of 410,000 active; activity change, negative = inhibition, % at 57.5 µM; AID 1259415; HFF cells, HCMV-luciferase reporter, 72 h; stronger effect = lower value; in the data active = activity change below about -60%; inconclusive = no clear call, values can overlap the other calls; inactive = above about -39%
#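 Compounds were evaluated in HFFs infected with an HCMV luciferase reporter virus (MOI 1 PFU/cell). Luciferase in lysates collected 72 h post infection served as the replication measure.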
# AmpC detergent = inhibitors of E. coli AmpC beta-lactamase with detergent; 0.041% of 370,000 active; Potency, µM (doses to about 114 µM), for the others: top-dose activity change, negative = inhibition, most hits filed as inhibitors; AmpC hydrolysis of nitrocefin, absorbance 480 nm, 0.01% Triton; P00811;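 note: potency is the fitted concentration of half-maximal effect; 0% = no-compound wells and -100% = no-enzyme wells; nearly all actives have a fitted effect of over 25% in size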
#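 20 mM phosphate pH 7.0 + 0.01% (detergent screen) or 0.0001% Triton X-100; 5.3 nM AmpC reagent; cpd preinc 15 min RT; nitrocefin (800 uM stock) to start; A480 q20 s × 4 min; Activity was normalised to no-enzyme and no-compound control wells.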
# The depositor's hits bear a star; ? = inconclusive; nt = no result shown. Unless noted, calls come from the whole dose curve; as a rule, active = well fitted curve in the direction sought with a large enough effect; inconclusive = small, poorly fitted or top-dose-only effect, or another doubt; inactive = no such curve, though single readings can be large; an effect the other way counts as inactive or inconclusive. Unless noted, % is set by controls: 0 for no effect and ±100 for the full control effect.
SMILES,HCV inhibitor,FMDV inh,AmpC inh no detg,HCMV antiviral,AmpC detergent
Cc1cc(C)cc(NC(=O)CSc2nc3c(c(=O)n2C)SC(C)C3)c1 (stereo unspecified),?,?,-27.7%,?,?
COc1ccc2c(c1)C(=O)N1[C@H]3c4cc(Br)ccc4OC[C@@H]3[C@H](c3ccccc3)[C@]1(C)C(=O)N2,?,-21.3%,-22.1%,nt,-6.1%
COc1cccc(CNc2ncnc3onc(C)c23)c1,nt,?,nt,-30.7,2.8%
Cc1[nH]c2ccc(OC(F)(F)F)cc2c1CCNCc1ccc(Cl)cc1,?,-16.7%,1.3%,-99.2*,-8.3%
CCn1c(SCC(=O)Nc2nc3ccc(C)cc3s2)nc2c(c1=O)SC(C)C2 (stereo unspecified),7.94µM*,?,-31.9%,nt,-0.8%
O=c1nc(Nc2ccc(OCc3ccccc3)cc2)sc2ncccc12,-0.7%,-17.4%,-11.5%,-87.8*,-12.5%
CC(C)CN(C(=O)CN1CCCCCC1)c1c(N)n(CC(C)C)c(=O)[nH]c1=O,11.0%,15.1%,53.9%,52.3,3.4%
CCCCOc1ccc(S(=O)(=O)Nc2ccc(-c3ccc(N4CCC(C)CC4)nn3)cc2)cc1,nt,10.5%,nt,-15.8,29.6%
COc1ccc(C2/C=C\CN(C(=O)OCC3c4ccccc4-c4ccccc43)CC(=O)N2Cc2cccc(F)c2)cc1 (stereo unspecified),10µM*,-25.8%,-19.4%,-12.4,nt
CCn1c(SCC(=O)Nc2nc3ccccc3s2)nc2c(c1=O)SC(C)C2 (stereo unspecified),?,31.6µM*,-45.1%,-39.7,2.2%
CCN1CCCC1CNC(=O)c1ccc(Sc2ccc(F)cc2)c([N+](=O)[O-])c1 (stereo unspecified),6.31µM*,-7.7%,21.5%,-18.0,-3.3%
COc1ccccc1CNC(=O)c1cccc(S(=O)(=O)N2CCCC2)c1,-16.6%,11.6%,-35.7%,-10.0,-19.5%
CCN(C(=O)CN1CCCCCC1)c1c(N)n(Cc2ccccc2)c(=O)[nH]c1=O,32.7%,-10.6%,85.8%,?,nt
CCn1c(SCC(=O)Nc2cc(C)on2)nc2c(c1=O)SC(C)C2 (stereo unspecified),-13.8%,nt,-3.2%,2.5,2.7%
COc1nc(N)nc(NC(=O)c2cccs2)c1N=O,-4.7%,?,nt,-77.6*,nt
CC(=O)c1cccc(Nc2cc(C)nc3ccc(C)cc23)c1,?,-23.2%,9.1%,-7.5,5.0%
Cc1cc(C)cc(NC(=O)C2CC23CCN(Cc2ccc4ncccc4c2)CC3)c1 (stereo unspecified),nt,-10.3%,nt,nt,nt
CCCNC(=O)Cc1cc(=O)[nH]c(=O)[nH]1,0.3%,-2.6%,?,-32.9,3.2%
CC(C)c1ccc(CCNC(=O)CCNS(=O)(=O)c2ccc(Br)cc2)cc1,-14.2%,-0.4%,-10.8%,-29.4,-0.2%
COC(=O)c1ccc(Nc2cc(C)nc3ccc(C)cc23)cc1,10µM*,0.0%,-13.2%,3.2,7.8%
COCCNC(=O)CCn1c(=O)c2cc(OC)c(OC)cc2n(CC(=O)Nc2ccccc2OC)c1=O,nt,-8.8%,nt,5.4,0.8%
N[C@@H](Cc1c[nH]c2ccccc12)c1nnc(SCc2ccccc2)o1,-0.7%,-0.6%,48.7%,-2.1,?
CCOc1cc(/C=C2/C(=O)ON=C2C)ccc1OCc1ccccc1,4.1%,-25.4%,-2.6%,22.0,-8.5%
COC(=O)/C=C/[C@@H]1CCCN1c1ccc(OC)cc1,nt,nt,nt,4.8,nt
CCOc1cccc(CNCCc2c(C)[nH]c3ccc(OC(F)(F)F)cc23)c1O,?,14.1µM*,87.2%,-100.8*,4.5%
SMILES,HCV inhibitor,FMDV inh,AmpC inh no detg,HCMV antiviral,AmpC detergent
CCC1CN(Cc2cn[nH]c2-c2ccc(OC)cc2)Cc2cc(OC)ccc2O1 (stereo unspecified),nt,-20.2%,nt,nt,nt
CCC1CN(CCNC(=O)c2ccc(C#CC(C)(C)O)cc2)Cc2cc(OC)ccc2O1 (stereo unspecified),nt,11.7%,nt,nt,nt
COc1ccc(C2/C=C\CN(C(=O)c3ccccc3)[C@H](Cc3ccccc3)C(=O)N2Cc2ccc(F)cc2)cc1 (stereo partly specified),?,?,-11.7%,-63.3*,1.6%
NCCCCCc1nnc(SCc2ccccc2Cl)o1,-19.7%,?,18.2%,-76.2*,-9.0%
CC(C)CN(C(=O)CN1CCOCC1)c1c(N)n(CC(C)C)c(=O)[nH]c1=O,3.8%,-22.1%,-0.8%,-72.3*,-6.9%
COC(=O)c1ccc2nc(C)cc(Nc3ccccc3C)c2c1,?,-18.3%,-36.2%,22.4,6.9%
COc1cc(/C=C2\C(=O)ON=C2c2ccccc2)cc(OC)c1OC,-11.8%,25.1µM*,-34.1%,-7.2,-0.2%
O=S(=O)(CS(=O)(=O)c1ccccc1Br)c1ccccc1Br,nt,nt,nt,13.6,nt
O=C1Nc2ccc(Br)cc2/C1=C/C(=O)c1ccc2c(c1)OCO2,?,28.2µM*,-42.0%,-100.3*,1.0%
COc1ccc(C2c3cccn3CCN2S(=O)(=O)c2ccccc2[N+](=O)[O-])cc1OC (stereo unspecified),nt,-4.0%,nt,-1.2,9.1%
N[C@@H](Cc1ccccc1)c1nnc(SCc2ccccc2Cl)o1,-2.8%,0.9%,45.1%,-69.9*,0.1%
CCN1CCCC1CNC(=O)c1ccc(Sc2ccccc2Cl)c([N+](=O)[O-])c1 (stereo unspecified),5.62µM*,-20.8%,68.0%,?,-0.2%
COc1ccc([C@H]2/C=C\CN(C(=O)CC(C)(C)C)[C@@H](C)C(=O)N2Cc2ccc(F)cc2)cc1,4.9%,?,nt,-60.0*,nt
O=C1ON=C(c2ccccc2)/C1=C/c1ccco1,10.8%,31.6µM*,-42.6%,-2.3,-4.2%
COc1ccc(Br)cc1-c1nc(CCl)cs1,10µM*,-4.1%,-11.1%,?,3.3%
COc1ccc([C@H]2/C=C\CN(C(=O)c3ccc(C)cc3)[C@@H](C)C(=O)N2Cc2ccc(F)cc2)cc1,?,-6.9%,nt,-14.7,nt
NC(=O)COc1ccc(/C=C2\C(=O)ON=C2c2ccccc2)cc1,6.1%,25.1µM*,-10.6%,2.9,-0.6%
Cc1c(C)n(Cc2ccccc2)c2ncnc(Cl)c12,?,?,3.2%,-88.3*,1.4%
CCCCCCCCCCCCN1CCSCCS1(=O)=O,nt,nt,nt,-14.4,nt
COc1ccc(/C=C2/C(=O)ON=C2c2ccccc2)cc1OC,-1.9%,22.4µM*,-23.2%,82.8,-1.9%
COc1ccc(/C=C2\C(=O)ON=C2c2ccccc2)cc1OC,-4.3%,?,-29.4%,23.9,-11.5%
Cc1cc(NS(=O)(=O)c2ccc(NC(=O)COc3ccc(C#N)cc3)cc2)nc(C)n1,8.6%,51.7%,-37.3%,-12.7,nt
Cc1cc(C)c(NC(=O)CSc2nc3c(c(=O)n2C)SC(C)C3)c(C)c1 (stereo unspecified),-27.5%,?,3.16µM*,?,-18.6%
Cc1ccc(CNC(=O)C2CCCN(S(=O)(=O)c3cccc4nsnc34)C2)cc1 (stereo unspecified),nt,-7.7%,nt,1.9,0.6%
CSc1ccc(CCNc2ncnc3onc(C)c23)cc1,nt,-2.2%,nt,-65.2*,-6.0%
CC1(C)CC(=O)C2=C(C1)NC1=C(C(=O)c3ccccc31)C2c1ccccc1 (stereo unspecified),?,?,-29.4%,?,-4.5%
